Screens: PubChem BioAssay, several laboratories
In the library only some 3.9% were active in any assay of this set; here they are far more common.
Anthrax LF prot = anthrax lethal factor protease inhibition | inhibition, % at 10 µM | 0.12% of 360,000 active | multiplex microsphere protease cleavage assay, LF | P15917; also: plate controls were buffer without enzyme for full effect and enzyme alone for no effect
Autofluor counter = counter-screen for toxin protease inhibitors: compound fluorescence. fluorescence intensity (test concentration not listed). compound autofluorescence counterscreen, microsphere flow cytometry; active compounds read high. 3.1% of 360,000 active; in the data active = fluorescence intensity above about 16000; inconclusive = no clear call, values can overlap the other calls
SARS 3CLpro inh-1 = SARS-CoV 3CLpro protease inhibition. recombinant SARS-CoV 3CLpro, quenched FRET peptide cleavage. inhibition, % at 6 µM. 0.14% of 290,000 active. AID 1706; in the data active = inhibition above about 12%
VHR inh abs = DUSP3 (human) phosphatase inhibition; P51452; recombinant VHR phosphatase, pNPP absorbance; inhibition, % at 13.3 µM; 0.52% of 290,000 active; AID 1654; in the data active = inhibition above about 50%
BoNT-F LC inh = inhibitors of Botulinum neurotoxin F light chain protease. Multiplex microsphere protease cleavage assay, flow cytometry. inhibition, % at 10 µM. 0.22% of 360,000 active; in the data active = inhibition above about 35%, passing the limit was not always enough; inconclusive = no clear call, values can overlap the other calls; also: plate controls were buffer without enzyme for full effect and enzyme alone for no effect
BoNT A protease = BoNT A light chain protease inhibition | AID 588499 | inhibition, % at 10 µM | 0.17% of 360,000 active | multiplex microsphere protease substrate cleavage, flow cytometry; also: plate controls were buffer without enzyme for full effect and enzyme alone for no effect
SARS 3CLpro inh-2 = SARS 3CLpro inhibition, confirmation assay; shares compounds with SARS 3CLpro inh-1; AID 1879; inhibition, % at 6 µM; QFRET protease activity assay; 36% of 380 active; in the data active = inhibition above about 13%
* hit, by the source's call; ? = inconclusive; nt = no result shown. Rule as the data show it, unless noted: active = inhibition above about 30%; inconclusive = no clear call, values can overlap the other calls; inactive = below that.

SMILES	Anthrax LF prot	Autofluor counter	SARS 3CLpro inh-1	VHR inh abs	BoNT-F LC inh	BoNT A protease	SARS 3CLpro inh-2
Cc1c(OCC(=O)NC2CC(C)(C)NC(C)(C)C2)ccc2c3c(c(=O)oc12)CCC3	nt	nt	-7	15	nt	nt	nt
O=C1C2C(c3ccccc3)C=CC(c3ccccc3)C2C(=O)N1c1cccnc1 (configuration not stated)	-2	2442	20*	15	-1	-1	70*
c1ccc(Cn2nnc3c(N4CCc5ccccc5C4)ncnc32)cc1	1	20729*	2	26	8	4	nt
CCn1nc(NS(=O)(=O)c2ccc(F)cc2)c2cc3cccc(C)c3nc21	0	5722	11	6	-4	0	nt
N#Cc1c(-c2ccccc2)nc(SCC(=O)Nc2ccc(OC(F)(F)Cl)cc2)[nH]c1=O	10	4296	16*	nt	-1	-1	1
CC(C)(C)c1ccc(NC(=O)CSc2n[nH]c(=O)n2-c2cccnc2)cc1	-1	5301	12*	-4	1	0	-3
CC(NC(=O)c1ccco1)C(=O)N1CCN(C(c2ccccc2)c2ccccc2)CC1 (configuration not stated)	0	6041	2	-14	4	-2	nt
COCCNC(=O)C(c1ccccc1)N(Cc1cccs1)C(=O)Cn1nnc2ccccc21 (configuration not stated)	-4	3232	23*	9	-21	-1	21*
CCOc1ccc(NC(=O)CSc2nc(NS(=O)(=O)c3ccc(C)cc3)cc(=O)[nH]2)cc1	-4	3476	13*	7	6	-2	0
CCN1C(=O)[C@H]2[C@@H](c3ccc(C(F)(F)F)cc3)N[C@]3(CCCN(Cc4ccc(C)cc4)C3=O)[C@H]2C1=O	-11	3788	nt	nt	-12	-1	nt
O=C(NCCN1CCOCC1)c1ccc([N+](=O)[O-])cc1[N+](=O)[O-]	0	4042	-1	8	-10	-1	nt
COC(=O)c1sccc1NC(=S)N1CCCCC1C (configuration not stated)	-7	9366	2	16	12	1	nt
Cc1ccc(C)c(S(=O)(=O)N2CCN(C(=O)CCC(=O)c3cc(C)sc3C)CC2)c1	-1	4907	nt	nt	10	3	nt
O=C(CNc1ccccc1)N/N=C/c1ccc2c(c1)OCCO2	-2	1950	-1	18	-15	0	nt
O=C(Oc1ccc(Cl)cc1N1C(=O)CCC1=O)c1ccco1	nt	nt	15*	-1	nt	nt	18*
CC(=O)N1C(=O)/C(=C2\SC(=S)N(NS(=O)(=O)c3ccc(C)cc3)C2=O)c2ccccc21	1	2578	-1	20	1	1	nt
CCn1cc(C(=O)NCC(OC)OC)c(=O)c2cc(S(=O)(=O)N3CCC(C)CC3)ccc21	-2	5602	5	-22	3	0	nt
CN[C@@H](C)C(=O)NC[C@H]1O[C@@H](n2cnc3c(N)ncnc32)[C@H](O)[C@@H]1O	0	3951	nt	nt	-3	0	nt
COc1cc2[nH]c(=S)n(C3CC3)c(=O)c2cc1OC	-4	4301	-2	10	-2	-1	nt
Cc1ccccc1NC1=C/C(=N\S(=O)(=O)c2ccc(C(=O)O)cc2)c2ccccc2C1=O	-1	5812	16*	22	-4	-1	10
O=C(NCc1ccco1)C(c1cccs1)N(Cc1ccccc1)C(=O)Cn1nnc2ccccc21 (configuration not stated)	-2	3035	20*	15	-10	-1	29*
CCc1nc(N2CCN(C(=O)CCl)CC2)c2c3c(sc2n1)CC(C)CC3 (configuration not stated)	12	4163	38*	-23	?	0	63*
CCCOC(=O)c1c(-c2ccc(C)cc2C)csc1NC(=O)C1C2CCC(O2)C1C(=O)O (configuration not stated)	2	2490	12*	-2	-1	0	1
COc1ccc2[nH]cc(CCNC(=O)C3CCCO3)c2c1 (configuration not stated)	-4	3123	-3	17	-25	-2	nt
CCOc1ccc(C2C(C(=O)c3ccc(C)o3)=C(O)C(=O)N2c2nc(C)c(C(=O)OC)s2)cc1 (configuration not stated)	3	3950	12*	7	16	4	4
SMILES	Anthrax LF prot	Autofluor counter	SARS 3CLpro inh-1	VHR inh abs	BoNT-F LC inh	BoNT A protease	SARS 3CLpro inh-2
Cc1cc(Br)c(NC(=O)COn2nnc3ccc(S(C)(=O)=O)cc32)c(Br)c1	1	3108	12*	14	0	-1	8
O=C(COc1ccccc1)Nc1ccc2c(c1)nc1n2CCOC1	-5	8927	-1	0	2	1	nt
N#CCCn1nc(-c2ccccc2)c2ccccc2c1=O	8	3996	2	8	?	-3	nt
O=C(CCS(=O)(=O)c1ccccc1)N1CCN(c2ccc(F)cc2)CC1	0	5348	13*	0	2	-2	-1
CCOC(=O)C1=C(c2ccccc2)NC(SCC(=O)Nc2cccc(C)c2)=C(C#N)C1c1ccco1 (configuration not stated)	-6	15951	-6	-2	-1	?	nt
Cc1cc(=O)oc2cc(NC(=O)Cc3ccccc3[N+](=O)[O-])ccc12	11	3381	17*	4	?	0	13*
Cn1c(Cc2ccc3c(c2)OCO3)nnc1SCC(=O)NC1CCCC1	nt	nt	0	18	nt	nt	nt
CC1CCN(S(=O)(=O)c2ccc(-c3nnc(SCc4cccnc4)o3)cc2)CC1	-2	23932*	-8	32	-3	-1	nt
O=C(CCl)N1N=C(c2cccs2)CC1c1ccco1 (configuration not stated)	-3	3533	38*	3	2	1	83*
Fc1c(F)c(-n2nnc3ccccc32)c(F)c(F)c1Cl	-4	3530	1	6	33	0	nt
CCCn1c(N)c(C(=O)CN(C)CC(=O)Nc2c(Cl)cccc2Cl)c(=O)[nH]c1=O	-3	8558	nt	nt	2	2	nt
COCOCCn1cc(CN2CCS(=O)(=O)N(Cc3ccc(-c4ccc(F)nc4)cc3)C(C)C2=O)nn1 (configuration not stated)	1	3885	nt	nt	-22	-2	nt
COc1cccc(CNC(=O)CN(c2ccc(C(C)C)cc2)S(=O)(=O)c2c(C)noc2C)c1	-2	4789	15*	-10	-4	0	2
CCOC(=O)C1=CCN(S(=O)(=O)c2ccc(C)cc2)C1c1cccc(Cl)c1 (configuration not stated)	-18	4320	nt	nt	7	0	nt
CCCc1nnc(NC(=O)CCC(=O)NC2CCCCCC2)s1	2	6124	-3	-3	1	-1	nt
COc1ccc(-n2ncc(C(C)NS(=O)(=O)c3ccc(C)s3)c2C)cc1 (configuration not stated)	-1	6119	-2	12	-4	0	nt
O=C(N/N=C1\CCCc2ccccc21)c1cccc(Br)c1	1	4160	0	8	-2	0	nt
Cc1onc(-c2ccccc2)c1-c1nnc(CN2CCN(S(=O)(=O)c3ccccc3)CC2)o1	-14	3212	nt	nt	-5	-1	nt
O=C1C(c2ccccc2)C2C=CC(C2)N1O (configuration not stated)	-8	3080	nt	nt	1	0	nt
